What was measured:
Assay in all cases: DAPPL (digital affinity profiling via proximity ligation, sequencing); 10 mM Tris-HCl pH 7.5, 50 mM NaCl, 1 mM DTT, 4% glycerol, room temperature, 30 min; GST-TFs on glutathione beads, 16-mer random dsDNA library, 0.1% formaldehyde crosslink after washing; high values mean tight binding
Conditions in all cases: protein: recombinant; tags: N-terminal GST; dsDNA, one strand shown
[1] = biological target: T1, FEV (Homo sapiens, UniProt Q99581 1-238)
T1 sequence: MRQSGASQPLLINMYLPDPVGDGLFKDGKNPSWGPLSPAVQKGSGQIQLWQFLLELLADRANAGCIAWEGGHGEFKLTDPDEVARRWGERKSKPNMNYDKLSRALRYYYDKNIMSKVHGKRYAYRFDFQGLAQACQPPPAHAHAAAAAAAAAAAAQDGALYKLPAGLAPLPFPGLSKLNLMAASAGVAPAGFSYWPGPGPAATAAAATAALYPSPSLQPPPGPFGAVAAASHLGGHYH
Summary of the method: (§1)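 Sequencing on an Illumina NextSeq500 followed washing, crosslinking with 0.1% formaldehyde, proximity ligation (BsaI/T4 ligase, 1 h, 37 °C) and PCR amplification of pools that had been incubated for 30 min at room temperature with 200 nmole of a random double-stranded 16-mer DNA library in Tris/NaCl/DTT/glycerol buffer. Each pool held DNA-barcoded human transcription factors, expressed in yeast as GST fusions and captured on glutathione beads, plus a tag-only sample. Binding signal is a hexamer's read frequency for a factor divided by its frequency in the tag-only sample.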

[2] = biological target: ETV5 (Homo sapiens, UniProt P41161 1-510)
Sequence of ETV5 (P41161 whole entry): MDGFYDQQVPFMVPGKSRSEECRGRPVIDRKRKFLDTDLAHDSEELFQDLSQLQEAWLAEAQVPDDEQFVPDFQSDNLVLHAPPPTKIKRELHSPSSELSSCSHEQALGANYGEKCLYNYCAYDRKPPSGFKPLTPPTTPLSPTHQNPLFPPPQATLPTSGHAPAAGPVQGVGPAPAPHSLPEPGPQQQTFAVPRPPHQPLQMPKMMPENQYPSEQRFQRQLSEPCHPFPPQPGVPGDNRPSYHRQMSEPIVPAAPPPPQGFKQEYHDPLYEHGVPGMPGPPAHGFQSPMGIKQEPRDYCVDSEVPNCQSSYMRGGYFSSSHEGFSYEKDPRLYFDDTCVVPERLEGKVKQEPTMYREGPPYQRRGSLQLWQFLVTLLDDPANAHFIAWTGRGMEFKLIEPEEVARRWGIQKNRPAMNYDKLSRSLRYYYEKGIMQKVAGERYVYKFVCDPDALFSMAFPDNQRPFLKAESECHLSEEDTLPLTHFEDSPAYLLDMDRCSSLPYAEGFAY
Summary of the method: as §1

[3] = biological target: T2, SPIC (Homo sapiens, UniProt Q8N5J4 1-248)
T2 sequence: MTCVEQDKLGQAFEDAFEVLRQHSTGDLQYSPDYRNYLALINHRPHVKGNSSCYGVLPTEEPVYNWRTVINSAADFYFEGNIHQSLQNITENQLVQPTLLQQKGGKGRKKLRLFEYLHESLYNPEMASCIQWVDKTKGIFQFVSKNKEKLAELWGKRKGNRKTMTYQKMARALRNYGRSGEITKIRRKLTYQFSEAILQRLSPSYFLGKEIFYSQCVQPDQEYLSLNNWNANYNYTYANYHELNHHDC
Summary of the method: as §1

[4] = biological target: ELF4 (Homo sapiens, UniProt Q99607 1-663)
Sequence of ELF4 (Q99607 whole entry): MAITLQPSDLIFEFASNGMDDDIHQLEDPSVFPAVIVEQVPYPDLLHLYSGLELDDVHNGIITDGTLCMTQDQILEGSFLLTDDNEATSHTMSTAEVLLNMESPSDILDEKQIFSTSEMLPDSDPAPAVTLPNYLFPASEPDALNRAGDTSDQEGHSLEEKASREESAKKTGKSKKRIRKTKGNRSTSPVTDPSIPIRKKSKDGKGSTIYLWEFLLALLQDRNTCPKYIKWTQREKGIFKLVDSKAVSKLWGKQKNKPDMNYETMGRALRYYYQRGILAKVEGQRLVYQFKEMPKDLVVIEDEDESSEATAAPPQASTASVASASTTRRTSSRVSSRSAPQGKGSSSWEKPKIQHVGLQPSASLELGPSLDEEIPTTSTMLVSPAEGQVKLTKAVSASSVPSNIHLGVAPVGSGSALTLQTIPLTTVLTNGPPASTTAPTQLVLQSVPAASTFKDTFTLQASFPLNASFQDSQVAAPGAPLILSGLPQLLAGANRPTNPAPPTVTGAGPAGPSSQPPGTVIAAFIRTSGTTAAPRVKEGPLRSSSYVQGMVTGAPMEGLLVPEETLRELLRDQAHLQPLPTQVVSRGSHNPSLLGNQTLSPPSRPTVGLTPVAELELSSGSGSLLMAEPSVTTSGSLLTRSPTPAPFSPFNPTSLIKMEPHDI
Summary of the method: as §1

[5] = biological target: T3, ELK4 (Homo sapiens, UniProt P28324-2 1-405)
T3 sequence: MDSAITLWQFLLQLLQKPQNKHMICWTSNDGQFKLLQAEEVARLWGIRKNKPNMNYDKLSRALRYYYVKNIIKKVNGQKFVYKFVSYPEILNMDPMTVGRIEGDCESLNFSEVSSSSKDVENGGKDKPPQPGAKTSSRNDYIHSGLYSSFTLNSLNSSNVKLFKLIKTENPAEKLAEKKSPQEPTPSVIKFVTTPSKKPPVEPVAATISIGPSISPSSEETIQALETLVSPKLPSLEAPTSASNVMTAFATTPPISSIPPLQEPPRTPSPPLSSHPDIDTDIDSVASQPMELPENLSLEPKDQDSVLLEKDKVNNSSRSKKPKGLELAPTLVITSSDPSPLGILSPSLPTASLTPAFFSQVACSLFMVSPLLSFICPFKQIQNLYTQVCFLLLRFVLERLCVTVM
Summary of the method: as §1

[6] = biological target: T4, ETV2 (Homo sapiens, UniProt O00321 1-342)
T4 sequence: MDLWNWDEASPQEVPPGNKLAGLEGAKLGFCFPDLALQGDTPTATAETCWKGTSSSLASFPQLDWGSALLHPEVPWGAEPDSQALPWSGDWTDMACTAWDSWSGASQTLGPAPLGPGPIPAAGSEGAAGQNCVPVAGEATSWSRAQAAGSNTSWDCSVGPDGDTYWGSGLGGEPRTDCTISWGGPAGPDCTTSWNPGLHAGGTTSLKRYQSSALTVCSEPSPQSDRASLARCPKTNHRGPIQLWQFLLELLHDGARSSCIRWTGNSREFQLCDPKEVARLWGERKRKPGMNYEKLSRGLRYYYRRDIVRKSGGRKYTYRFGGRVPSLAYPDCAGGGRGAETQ
Summary of the method: as §1

[7] = biological target: T5, ELF3 (Homo sapiens, UniProt P78545 1-371)
T5 sequence: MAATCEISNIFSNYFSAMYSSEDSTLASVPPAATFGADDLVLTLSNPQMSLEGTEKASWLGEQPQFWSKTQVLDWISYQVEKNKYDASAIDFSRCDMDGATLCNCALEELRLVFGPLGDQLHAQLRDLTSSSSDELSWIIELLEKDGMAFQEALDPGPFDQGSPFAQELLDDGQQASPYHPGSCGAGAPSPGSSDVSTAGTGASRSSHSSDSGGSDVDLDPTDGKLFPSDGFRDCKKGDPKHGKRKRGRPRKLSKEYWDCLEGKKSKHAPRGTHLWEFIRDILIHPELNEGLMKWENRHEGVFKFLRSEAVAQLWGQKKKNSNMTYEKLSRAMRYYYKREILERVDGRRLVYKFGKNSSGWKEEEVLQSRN
Summary of the method: as §1

[8] = biological target: ETV1 (Homo sapiens, UniProt P50549 1-477)
Sequence of ETV1 (P50549 whole entry): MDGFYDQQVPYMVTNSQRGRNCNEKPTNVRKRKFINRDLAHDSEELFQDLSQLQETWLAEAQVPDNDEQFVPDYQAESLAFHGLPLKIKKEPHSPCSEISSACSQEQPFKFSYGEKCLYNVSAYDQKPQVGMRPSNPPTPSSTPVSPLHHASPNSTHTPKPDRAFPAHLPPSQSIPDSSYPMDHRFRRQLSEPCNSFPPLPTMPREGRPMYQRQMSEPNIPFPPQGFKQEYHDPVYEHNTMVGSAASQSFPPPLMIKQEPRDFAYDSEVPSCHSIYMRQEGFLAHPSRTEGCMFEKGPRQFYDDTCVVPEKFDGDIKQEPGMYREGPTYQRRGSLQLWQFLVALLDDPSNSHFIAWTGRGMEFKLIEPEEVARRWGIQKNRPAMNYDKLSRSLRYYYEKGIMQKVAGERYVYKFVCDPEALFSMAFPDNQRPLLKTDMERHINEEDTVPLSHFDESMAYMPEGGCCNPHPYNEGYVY
Summary of the method: as §1

[9] = biological target: T6, ERF (Homo sapiens, UniProt P50548 1-548)
T6 sequence: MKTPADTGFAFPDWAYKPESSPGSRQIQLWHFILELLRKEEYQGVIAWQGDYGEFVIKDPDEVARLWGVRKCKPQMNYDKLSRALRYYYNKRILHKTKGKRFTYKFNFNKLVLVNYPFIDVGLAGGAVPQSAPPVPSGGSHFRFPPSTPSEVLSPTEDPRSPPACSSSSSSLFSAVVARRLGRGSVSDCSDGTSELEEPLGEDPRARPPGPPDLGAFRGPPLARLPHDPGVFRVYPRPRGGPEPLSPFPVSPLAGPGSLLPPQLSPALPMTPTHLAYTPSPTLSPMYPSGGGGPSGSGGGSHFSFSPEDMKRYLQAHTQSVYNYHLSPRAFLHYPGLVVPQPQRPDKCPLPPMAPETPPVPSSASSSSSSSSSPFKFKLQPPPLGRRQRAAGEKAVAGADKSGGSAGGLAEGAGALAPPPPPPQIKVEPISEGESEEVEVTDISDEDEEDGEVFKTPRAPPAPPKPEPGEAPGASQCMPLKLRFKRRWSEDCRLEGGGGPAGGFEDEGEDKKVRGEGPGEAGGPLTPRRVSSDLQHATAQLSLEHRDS
Summary of the method: as §1

[10] = biological target: T7, ETV3L (Homo sapiens, UniProt Q6ZN32 1-361)
T7 sequence: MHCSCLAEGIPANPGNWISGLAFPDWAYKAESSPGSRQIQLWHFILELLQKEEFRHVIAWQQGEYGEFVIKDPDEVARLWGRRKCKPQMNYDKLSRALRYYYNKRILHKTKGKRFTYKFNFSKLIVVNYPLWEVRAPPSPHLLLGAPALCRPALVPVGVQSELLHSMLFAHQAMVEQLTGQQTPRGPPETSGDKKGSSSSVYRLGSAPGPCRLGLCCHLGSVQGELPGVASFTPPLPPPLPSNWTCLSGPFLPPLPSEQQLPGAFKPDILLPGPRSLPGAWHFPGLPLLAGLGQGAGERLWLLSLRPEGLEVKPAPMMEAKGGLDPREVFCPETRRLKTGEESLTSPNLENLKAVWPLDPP
Summary of the method: as §1

[11] = biological target: T8, ETS2 (Homo sapiens, UniProt P15036 1-469)
T8 sequence: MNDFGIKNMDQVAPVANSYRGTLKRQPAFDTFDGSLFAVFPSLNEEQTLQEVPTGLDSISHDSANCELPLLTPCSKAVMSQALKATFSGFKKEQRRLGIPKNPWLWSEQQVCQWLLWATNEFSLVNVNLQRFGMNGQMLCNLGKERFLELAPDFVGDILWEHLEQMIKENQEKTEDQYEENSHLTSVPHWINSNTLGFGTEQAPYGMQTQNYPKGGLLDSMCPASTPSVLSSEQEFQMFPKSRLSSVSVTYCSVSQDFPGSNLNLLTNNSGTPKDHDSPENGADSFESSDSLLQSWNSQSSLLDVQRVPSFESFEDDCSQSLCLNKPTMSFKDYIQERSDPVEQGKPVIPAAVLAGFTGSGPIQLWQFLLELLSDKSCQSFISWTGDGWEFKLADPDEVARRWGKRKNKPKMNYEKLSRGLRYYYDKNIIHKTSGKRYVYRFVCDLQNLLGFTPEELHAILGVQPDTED
Summary of the method: as §1

[12] = biological target: T9, SPDEF (Homo sapiens, UniProt O95238 1-335)
T9 sequence: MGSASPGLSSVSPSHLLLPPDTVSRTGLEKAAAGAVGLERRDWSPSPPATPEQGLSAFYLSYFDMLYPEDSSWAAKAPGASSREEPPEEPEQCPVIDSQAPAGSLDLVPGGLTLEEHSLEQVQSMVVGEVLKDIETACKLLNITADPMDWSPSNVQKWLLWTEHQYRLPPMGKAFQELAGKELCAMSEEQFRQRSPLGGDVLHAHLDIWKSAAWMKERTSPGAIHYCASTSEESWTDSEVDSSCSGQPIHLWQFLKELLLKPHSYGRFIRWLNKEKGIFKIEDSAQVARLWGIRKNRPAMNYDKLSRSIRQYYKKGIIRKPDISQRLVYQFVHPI
Summary of the method: as §1

[13] = biological target: T10, ETV7 (Homo sapiens, UniProt Q9Y603 1-341)
T10 sequence: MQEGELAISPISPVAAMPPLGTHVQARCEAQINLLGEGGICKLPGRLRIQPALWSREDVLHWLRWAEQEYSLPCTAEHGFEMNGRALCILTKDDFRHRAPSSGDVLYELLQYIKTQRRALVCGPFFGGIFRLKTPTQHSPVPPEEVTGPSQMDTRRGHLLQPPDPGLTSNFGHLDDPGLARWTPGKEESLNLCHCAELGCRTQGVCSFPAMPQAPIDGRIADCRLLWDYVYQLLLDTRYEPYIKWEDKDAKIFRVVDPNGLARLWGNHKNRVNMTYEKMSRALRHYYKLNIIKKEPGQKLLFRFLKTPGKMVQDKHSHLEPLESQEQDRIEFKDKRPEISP
Summary of the method: as §1

[14] = biological target: T11, ELF5 (Homo sapiens, UniProt Q9UKW6-2 1-255)
T11 sequence: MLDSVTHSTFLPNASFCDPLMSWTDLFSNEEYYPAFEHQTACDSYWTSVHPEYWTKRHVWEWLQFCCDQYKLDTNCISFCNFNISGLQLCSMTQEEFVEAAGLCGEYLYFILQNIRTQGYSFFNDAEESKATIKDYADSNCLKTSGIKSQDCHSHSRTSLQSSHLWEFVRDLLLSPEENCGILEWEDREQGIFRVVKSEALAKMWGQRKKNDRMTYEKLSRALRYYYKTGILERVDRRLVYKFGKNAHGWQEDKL
Summary of the method: as §1

[15] = biological target: T12, ETV3 (Homo sapiens, UniProt P41162-2 1-143)
T12 sequence: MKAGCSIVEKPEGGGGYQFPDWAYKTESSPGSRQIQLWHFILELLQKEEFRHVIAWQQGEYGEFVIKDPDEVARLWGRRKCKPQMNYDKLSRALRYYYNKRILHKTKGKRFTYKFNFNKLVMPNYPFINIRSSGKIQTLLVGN
Summary of the method: as §1

[16] = biological target: ETV6 (Homo sapiens, UniProt P41212 1-452)
Sequence of ETV6 (P41212 whole entry): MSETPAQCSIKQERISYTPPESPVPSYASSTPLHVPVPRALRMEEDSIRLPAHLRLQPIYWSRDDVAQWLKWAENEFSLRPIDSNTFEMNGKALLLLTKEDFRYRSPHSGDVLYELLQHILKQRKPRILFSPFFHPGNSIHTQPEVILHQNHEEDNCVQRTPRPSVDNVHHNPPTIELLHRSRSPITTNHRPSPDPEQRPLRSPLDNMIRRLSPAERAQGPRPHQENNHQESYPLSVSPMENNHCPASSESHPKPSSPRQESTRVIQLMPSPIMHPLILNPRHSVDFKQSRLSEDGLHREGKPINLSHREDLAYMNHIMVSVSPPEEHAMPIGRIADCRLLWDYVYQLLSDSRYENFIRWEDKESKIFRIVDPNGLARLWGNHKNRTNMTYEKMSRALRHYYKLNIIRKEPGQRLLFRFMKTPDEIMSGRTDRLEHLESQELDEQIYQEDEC
Summary of the method: as §1

[17] = biological target: CRX (Homo sapiens, UniProt O43186 1-299)
Sequence of CRX (O43186 whole entry): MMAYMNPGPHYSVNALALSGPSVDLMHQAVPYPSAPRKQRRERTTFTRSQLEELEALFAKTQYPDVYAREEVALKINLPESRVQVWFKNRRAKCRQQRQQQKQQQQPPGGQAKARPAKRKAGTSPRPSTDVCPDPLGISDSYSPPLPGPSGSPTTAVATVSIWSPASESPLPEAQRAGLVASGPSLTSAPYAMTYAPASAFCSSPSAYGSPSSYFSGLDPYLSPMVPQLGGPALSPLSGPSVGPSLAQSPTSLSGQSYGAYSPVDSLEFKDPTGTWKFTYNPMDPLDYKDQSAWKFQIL
Summary of the method: as §1

Sequence | binding signal [1] | binding signal [2] | binding signal [3] | binding signal [4] | binding signal [5] | binding signal [6] | binding signal [7] | binding signal [8] | binding signal [9] | binding signal [10] | binding signal [11] | binding signal [12] | binding signal [13] | binding signal [14] | binding signal [15] | binding signal [16] | binding signal [17]
CTGCGT | 1.07 fold enrichment (6-mer frequency, TF over GST control) | 1.09 fold enrichment (6-mer frequency, TF over GST control) | 1.31 fold enrichment (6-mer frequency, TF over GST control) | 1.09 fold enrichment (6-mer frequency, TF over GST control) | 1.3 fold enrichment (6-mer frequency, TF over GST control) | 1.09 fold enrichment (6-mer frequency, TF over GST control) | 1.07 fold enrichment (6-mer frequency, TF over GST control) | 1.11 fold enrichment (6-mer frequency, TF over GST control) | 1.13 fold enrichment (6-mer frequency, TF over GST control) | 1.16 fold enrichment (6-mer frequency, TF over GST control) | 1.15 fold enrichment (6-mer frequency, TF over GST control) | 1.2 fold enrichment (6-mer frequency, TF over GST control) | 1.23 fold enrichment (6-mer frequency, TF over GST control) | 1.11 fold enrichment (6-mer frequency, TF over GST control) | 1.13 fold enrichment (6-mer frequency, TF over GST control) | 1.02 fold enrichment (6-mer frequency, TF over GST control) | –
TCATGG | 1.05 fold enrichment (6-mer frequency, TF over GST control) | 1.09 fold enrichment (6-mer frequency, TF over GST control) | 1.16 fold enrichment (6-mer frequency, TF over GST control) | 1.07 fold enrichment (6-mer frequency, TF over GST control) | 1.05 fold enrichment (6-mer frequency, TF over GST control) | 1.04 fold enrichment (6-mer frequency, TF over GST control) | 1.16 fold enrichment (6-mer frequency, TF over GST control) | – | 1.07 fold enrichment (6-mer frequency, TF over GST control) | 1.05 fold enrichment (6-mer frequency, TF over GST control) | 1.1 fold enrichment (6-mer frequency, TF over GST control) | – | 1.1 fold enrichment (6-mer frequency, TF over GST control) | 1.07 fold enrichment (6-mer frequency, TF over GST control) | 1.11 fold enrichment (6-mer frequency, TF over GST control) | 1.11 fold enrichment (6-mer frequency, TF over GST control) | 1.07 fold enrichment (6-mer frequency, TF over GST control)
GGAAAC | 1.67 fold enrichment (6-mer frequency, TF over GST control) | 1.43 fold enrichment (6-mer frequency, TF over GST control) | 1.26 fold enrichment (6-mer frequency, TF over GST control) | 1.2 fold enrichment (6-mer frequency, TF over GST control) | 1.01 fold enrichment (6-mer frequency, TF over GST control) | 1.35 fold enrichment (6-mer frequency, TF over GST control) | 1.42 fold enrichment (6-mer frequency, TF over GST control) | 1.35 fold enrichment (6-mer frequency, TF over GST control) | 1.19 fold enrichment (6-mer frequency, TF over GST control) | 1.32 fold enrichment (6-mer frequency, TF over GST control) | 1.3 fold enrichment (6-mer frequency, TF over GST control) | 1.29 fold enrichment (6-mer frequency, TF over GST control) | 1.34 fold enrichment (6-mer frequency, TF over GST control) | 1.7 fold enrichment (6-mer frequency, TF over GST control) | 1.42 fold enrichment (6-mer frequency, TF over GST control) | 1.66 fold enrichment (6-mer frequency, TF over GST control) | –
